Source: publication PMC5540273 (PLoS ONE, 2017)

tested on: AKT1; details: concentration: 1 μM, replicates: in singlicate; n = 1
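Also: KINOMEscan kinase panel screen.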

SMILES	%Inh
Cc1cccc(-c2cc(-c3c[nH]nc3-c3ccccn3)ccn2)c1 [GW679395]	0%
Cc1ccc(Oc2ccc(Nc3ncnc4cc[nH]c34)cc2C)cn1	17%
O=C1NC(=O)C(c2ccccc2)=C1Nc1cccc(O)c1 [SB-390534]	0%
CCS(=O)(=O)c1ccc(OC)c(Nc2ncc(-c3ccc(F)cc3)o2)c1.Cl [GW591947]	0%
Cl.c1ccc(Cn2cnc3cc(Nc4ncnc5ccccc45)ccc32)cc1 [GW272142]	0%
CN(C)c1cc(-c2ccc3c(N)n[nH]c3c2)nc(N)n1 [GSK2219329]	0%
Cc1nn2c(=O)cc(N3CCOCC3)nc2n1Cc1cccc(Cl)c1Cl [GSK2342769]	0%
Nc1nc(-c2ccccc2F)c(-c2ccnc3ccccc23)s1 [GW560459]	0%
COc1ccc(-n2cnc3c(N)ncnc32)cc1 [SKF-97236]	0%
COc1cccc(C2=C(Nc3cccc(C(=O)O)c3)C(=O)NC2=O)c1 [SB-390770]	2%
COc1cc2nccc(Nc3cccc(Oc4ccccc4)c3)c2cc1OC.Cl [GW284543]	0%
CCCC(=O)Nc1n[nH]c2ncc(-c3cccc4ccccc34)cc12 [SB-642057]	0%
CCc1nc(-c2cccc(C)c2)c(-c2ccncc2)s1	0%
O=C(Nc1ccc2c(c1)OCO2)NC1CCN(c2ccnc(NCc3ccc(F)cc3)n2)CC1 [GSK1379859]	0%
Cc1ccc(-c2ccc3c(ccc4sc5c(c43)NC[C@@H](C)N=C5N(C)C)n2)cn1	0%
Cc1nc(N(C)[C@H]2CN(C(=O)CC#N)CC[C@H]2C)c2cc[nH]c2n1	0%
O=C(Nc1n[nH]c2nc(-c3ccccc3)c(Cl)cc12)C1CC1 [SB-734909]	0%
COc1cccc(C2=C(N(C)c3ccccc3)C(=O)NC2=O)c1 [SB-334865]	0%

SMILES	%Inh
COc1ccc(-c2coc3ccc(-c4nnc(SCc5cccc(C#N)c5)o4)cc23)cc1	0%
O=C(NCCNc1ccnc(Nc2ccc(F)cc2)n1)Nc1ccc2c(c1)OCO2 [GSK1379882]	0%
CCS(=O)c1ccc(-c2coc3ccc(-c4nnc(C)o4)cc23)cc1 (stereo not drawn)	0%
Cc1cccc(-c2nc(Nc3ccc4c(cnn4C)c3)c3ccccc3n2)n1 [GW876731]	21%
CCn1c(-c2nonc2N)nc2ccccc21 [SB-693162/GW549034]	0%
CCC(=O)c1c(-c2ccccc2)c2cc(Cl)ccc2c(=O)n1Cc1cc(S(C)(=O)=O)n(CC(F)F)n1	0%
COc1cc2ncn(-c3cc(OCc4ccncc4Br)c(C(N)=O)s3)c2cc1OC [GW854278]	0%
COC(=O)c1c(-c2ccccc2)c2cc(C)ccc2c(=O)n1Cc1ccccc1	0%
Cc1nnc(-c2ccc3ncn(-c4ccc(S(C)=O)cc4)c3c2)o1 (stereo not drawn)	0%
COC(=O)c1c(-c2ccccc2)c2cc(Br)ccc2c(=O)n1Cc1ccc(S(C)(=O)=O)cc1	14%
CCC(=O)c1c(-c2ccccc2)c2cc(Cl)ccc2c(=O)n1Cc1cc(S(C)(=O)=O)n(CC(N)=O)n1	0%
COc1cc(Nc2ccnc3ccc(C(F)(F)F)cc23)cc(OC)c1OC [GW577382]	0%
Cc1ccccc1COc1cc(-n2cnc3cc(Cl)ccc32)sc1C(N)=O [GW813349]	0%
Nc1n[nH]c2ncc(-c3ccccc3)cc12 [SB-517081]	0%
CC(C)(C)c1ccc(C(=O)Nc2cn3cc(-c4ccccc4)ccc3n2)cc1	0%
FC(F)(F)c1ccc(-c2ncn(CCCN3CCOCC3)c2-c2ccncc2)cc1 [SB-217780]	0%
O=C(Nc1n[nH]c2nc(-c3ccccc3)c(Br)cc12)C1CC1 [SB-708998]	7%
COC(=O)c1c(-c2ccccc2)c2cc(Br)ccc2c(=O)n1Cc1ccc(NC(=O)CCC(=O)O)cc1	12%
